Activation data for 90 compounds are collected here from PubChem BioAssay AID652067 (The Scripps Research Institute Molecular Screening Center, 2013).

In all, about 370,000 compounds went through this assay and about 5,400 (1.5%) were called active. This excerpt belongs to a sample that is enriched for actives. Unmarked numbers belong to inactive results.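 Rule for the calls: active = activation above the mean of all tested compounds plus 3 SD (cut at about 5.5% in these data); inactive = the rest.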

The experiment has as its system DAF-12 nuclear receptor (Haemonchus contortus). Description: H. contortus DAF-12 nuclear receptor activators, primary screen, cell-based, luminescence, HEK293, lit1-tk-luc reporter (AID 652067).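 Note: 100% = response to 3 µM Δ7-dafachronic acid high control.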 The note with it: HEK293 hcDAF-12 lit1-tk-luc reporter, at 6.8 µM, hits give high values, 0% DMSO, 100% Δ7-dafachronic acid.
Take `CC(C)CNc1cccc2c1S(=O)(=O)N[C@H](CC(C)C)CO2`: the activation is -1.3%.
The same measure for `CC(C)c1ccc(Nc2ncccc2C#N)cc1`: 5.74% (active); for `Cc1ccc(CN2CCCCC(NC(=O)C3CCCCC3)C2=O)cc1` (stereo not given): -1.6%.
The same measure for `Cc1ccc(C(=O)Nc2ccc3c(c2)OCCO3)cc1S(=O)(=O)N1CCOCC1`: 0.29%; for `CCN(CC)S(=O)(=O)c1cc(C(=O)Nc2ccccn2)ccc1C`: 5.61% (active).
As for `CN(C)CC(=O)N[C@@H]1C[C@@H]2O[C@H](CO)CC[C@@H]2O[C@@H]1CCc1ccc(C#Cc2ccccc2)cc1`, the figure is -2.47%; as for `CN(CC(=O)Nc1ccc(Cl)cc1)C(=O)c1ccc(COc2ccccc2)cc1`, -1.47%; as for `Cc1ccc(C)c(NC(=O)COC(=O)Cn2c(C)csc2=O)c1`, -0.15%.
For `Nc1nc2c(ncn2[C@@H]2O[C@H](C(=O)N[C@@H](Cc3ccccc3)C(=O)NCc3ccccc3)[C@@H](O)[C@H]2O)c(=O)[nH]1`, the activation is 1.55%.
The same measure for `Cc1nnc(SCC(=O)N2CCN(c3ccccc3)CC2)n1-c1ccccc1`: 6.51% (active); for `COc1ccc(C(=O)OCCN(C)C2CN(Cc3cn(Cc4cccc(C)c4)nn3)S(=O)(=O)C2)cc1OC` (stereo not given): -2.89%; for `COc1cccc2cc(C(=O)N(C)C)c(=O)oc12`: -0.74%.
As for `C[C@H](C(=O)N(C)c1ccccc1)[C@@H](O)c1ccc2ccccc2c1`, the figure is 0.57%; as for `C[C@H]1CN([C@@H](C)CO)C(=O)CCCn2nncc2CO[C@@H]1CN(C)C(=O)Nc1ccc(N2CCN(C)CC2)cc1`, -1.4%; as for `Cc1ccc(NC(=S)NNC(=O)CSc2nnc(SCc3ccccc3Cl)s2)cc1`, 0.49%.
As for `O=[N+]([O-])c1ccc(N/N=C2/CCCCC2c2ccccn2)c([N+](=O)[O-])c1` (stereo not given), the figure is 0.53%; as for `COc1ccccc1N1CCC(N2CCN(CC(C)(C)C)C(CCO)C2)CC1` (stereo not given), -0.72%.
Take `COC(=O)C1CN(CC(C)C)CCS(=O)(=O)N1Cc1ccc(C)cc1` (stereo not given): the activation is -1.58%.
As for `CCN(CC)CC(=O)Nc1sc2c(c1C(=O)c1ccccc1C)CCC2`, the figure is -0.3%; as for `CC(C)CC(=O)N/C(N)=N/c1nc2ccccc2s1`, 8.5% (active).
As for `COC(=O)N1Cc2ccnnc2CC1c1ccccc1Br` (stereo not given), the figure is -2.69%; as for `CCSc1ccccc1C(=O)NCc1ccc(OC)cc1`, -0.9%.
The same measure for `Clc1ccc(-c2cc(-c3ccccn3)on2)c(Cl)c1`: 12.3% (active); for `CC(=O)NC(c1ccccc1)c1nc(-c2ccccc2C)cs1` (stereo not given): 3.96%; for `COc1cccc(CNC(=O)[C@H]2CCCN2C(=O)[C@H]2CCCN2C(=O)c2ccc(F)cc2)c1`: 2.09%.
On to `Cc1ccc2nc(CN(C)C(=O)[C@@H](Cc3ccccc3)NC(=O)[C@H]3O[C@@H](n4ccc(=O)[nH]c4=O)[C@H](O)[C@@H]3O)[nH]c2c1`, for which the activation is 0.21%.
The same measure for `Cc1cccc(NC(=O)c2cccc(C(=O)Nc3cccc(C)c3C)n2)c1C`: 0.52%; for `COc1ccc(C(=O)C[n+]2ccc(C)cc2)cc1`: 6.64% (active); for `c1ccc2c(CCN3CCNC[C@H]3Cc3cccc4ccccc34)cccc2c1`: -0.26%.
For `COc1cc(/C=C/C(=O)OCC(=O)NCCCc2ccccc2)ccc1O`, the activation is -0.23%.
For the compound `O=C(c1ccc2c(c1)N(Cc1ccc(F)cc1)C(=O)c1ccccc1S2(=O)=O)N1CCN(c2ccccn2)CC1`, the activation was -2.49%.
As for `CCCc1cc(C(=O)Nc2ccc(Cl)cn2)cs1`, the figure is 7.31% (active).
The same measure for `C=C(C)C#CC(Cc1ccccc1)N(CC1CC1)/C(N)=N/C(=O)OCc1ccccc1` (stereo not given): -4.1%.
The same measure for `Cc1c(C=O)c2ccccc2n1CCOc1ccccc1`: -3.86%; for `Cc1ccccc1Nc1scc(-c2ccc(Br)cc2)[n+]1-c1ccccc1C`: -0.47%; for `CCOC(=O)[C@]12CCCCC/C=C\1N(Cc1ccc(OC)cc1)C(=O)[C@H]2CC(=O)NCc1ccc(C)o1`: -1.63%.
Consider `CCC1C(=O)c2ccccc2N(C)C1=O` (stereo not given), for which the activation was 4.03%.
The same measure for `COc1ccccc1OCC(=O)O/N=C(\N)c1ccccn1`: 7.16% (active); for `S=c1[nH]c2ccccc2c2ccccc12`: 0.24%.
Turning to `COc1cccc(N2CCN(CC(=O)N(C)Cc3ccc(F)cc3)CC2)c1`, the activation was -2.02%.
For `O=C(O)CCCC(=O)Nc1ccccc1-n1ccnc1`, the activation is -1.24%.
The same measure for `CCOc1ccc(/C(O)=C2\C(=O)C(=O)N(c3ccc(OC)cc3)C2c2ccccc2[N+](=O)[O-])cc1` (stereo not given): 6.27% (active); for `CC(C)Nc1nnc(SCC(=O)c2c[nH]c3ccccc23)s1`: 4.15%.
The same measure for `COc1cc(CN2CC(C)CC(C)C2)cc([N+](=O)[O-])c1O` (stereo not given): -3.15%; for `COc1ccccc1C(=O)NC1CCCCN(C(C)C)C1=O` (stereo not given): 0.55%.
As to `CNS(=O)(=O)c1ccc(NC(=O)Nc2ccc3c(c2)OCO3)cc1`, the activation was 4.15%.
As for `O=C(O)CSCc1nc2ccccc2s1`, the figure is 5.6% (active).
The same measure for `CC(C)CNc1cccc2c1S(=O)(=O)N(Cc1cn(Cc3ccccc3C(F)(F)F)nn1)Cc1ccccc1O2`: -1.42%; for `CCCC1CCC2(CCCN2CCOC(=O)NCc2ccccc2)CC1` (stereo not given): -0.18%.
For `O=C(CSc1nnc(-c2cccc(Cl)c2)n1Cc1ccco1)Nc1ccc(OCc2ccccc2)cc1`, the activation is -3.78%.
As for `NNc1nc2c(Cl)cccc2s1`, the figure is 10% (active); as for `COc1ccc(-c2ccccc2C2Cc3nnccc3CN2C(=O)Nc2ccccc2)cc1` (stereo not given), -1.19%; as for `O=C(Cc1c[nH]c2ccccc12)N/N=C/c1cccc(F)c1`, -2.14%.
Take `Cc1ccc(SCCC(=O)NC(C(C)C)C(C)C)cc1`: the activation was -0.97%.
As for `O=C(Nc1ccccc1F)c1ccc(S(=O)(=O)N2CCCCCC2)cc1`, the figure is -0.38%; as for `CC(C)N1CCCCC(NC(=O)c2ccc3ccccc3c2)C1=O` (stereo not given), -0.97%; as for `N[C@@H](Cc1ccccc1)C(=O)N1CCC(C(=O)NCC(=O)Nc2ccc(F)cc2)CC1`, 8.85% (active).
The same measure for `Cc1ccc(NC(=O)N2c3ccccc3SC2c2ccco2)c(C)c1` (stereo not given): 0.47%.
As for `CC(=O)C1(C(=O)Nc2nccs2)CC(c2ccccc2C(F)(F)F)=NO1` (stereo not given), the figure is -0.69%; as for `OC(c1ccccc1)(c1ccccc1)C1CCN(CCCOc2ccc(-c3ccsc3)cc2)CC1`, 0.49%; as for `CCn1c(SCC(C)=O)nc2sc3c(c2c1=O)CCCC3`, -0.57%.
Regarding `Oc1ccccc1-c1cc(-c2ccc(Cl)cc2)n[nH]1`, the activation is 20.9% (active).
As for `CCC[C@H]1C(=O)CC[C@@]23CCCN2C(=O)CCC[C@@H]13`, the figure is 0.52%; as for `CCOc1ccc(C(O)Cn2c(=N)n(CCN3CCCCC3)c3ccccc32)cc1` (stereo not given), -0.25%; as for `Cc1ccc(-n2nc(N)c3c(=O)oc(N(C)C)nc32)cc1`, 0.85%.
As for `O=C(Cn1c(-c2cncs2)nc2ccccc21)NC1CCCC1`, the figure is -0.67%.
For the compound `CCOC(=O)c1ccccc1NC(=S)N1CCC(C(N)=O)CC1`, the activation is -0.3%.
Take `COc1ccc(-c2cc(C3CCN(c4ncccc4[N+](=O)[O-])CC3)[nH]n2)cc1`: the activation was -1.95%.
As for `CCOC(=O)[C@]12CCCCC/C=C\1N(Cc1ccc(OC)cc1)C(=O)[C@H]2CC(=O)N1CCOCC1`, the figure is 4.16%; as for `CCc1ccccc1NC(=O)CSc1nnc(-c2cccs2)o1`, 2.25%.
As for `N#CC1=C(N)Oc2c(sc3ccccc23)C1c1ccco1` (stereo not given), the figure is 6.9% (active); as for `N=c1c2c3c(sc2nc2n1CCCCC2)CCCC3`, 0.65%; as for `O=C(c1cccc(C(F)(F)F)c1)N1CC[C@H]2[C@H](CCCN2Cc2cc(F)cc(F)c2)C1`, -0.81%.
The same measure for `COc1cccc(NC(=O)CN(C)C(=O)CSC(=S)N2CCCC2)c1`: 0.17%.
Consider `Cc1cc(N=Nc2ccc3ccccc3c2)ccc1O`, for which the activation was 9.93% (active).
As for `COCCN1CCN(C(=O)c2cc(COc3ccc(F)cc3Cl)on2)CC1`, the figure is -1.75%.
The same measure for `C=CCN1C(=O)[C@@H](CC(=O)N2CCN(C(=O)OCC)CC2)[C@]2(C(=O)OCC)CCCCC/C=C/12`: 0.11%; for `O=C(Cn1c(-c2ccc(Cl)cc2)noc1=O)N1CCN(c2ccccc2F)CC1`: -0.55%; for `CCS(=O)(=O)c1ccc(-c2cccc(NC(=O)c3ccc(Br)o3)c2)nn1`: 1.53%.
As for `COC(=O)Cc1nnn2c1[C@H](C)[C@H](c1ccccc1Br)OCC2`, the figure is -1.44%; as for `C=CCN1C(=O)[C@@H](CC(=O)NCCCOCCCC)[C@]2(C(=O)OCC)CCCCC/C=C/12`, -0.92%.
For `CC(C)C(C#CC1CC1)N(Cc1ccc2c(c1)OCO2)C(N)=NC(=O)/C=C/c1cccc(C(F)(F)F)c1` (stereo not given), the activation was 0.1%.
The same measure for `CN1CCc2ccccc2C1Cc1ccccc1NC(=O)c1sc2ccccc2c1Cl` (stereo not given): 6.57% (active); for `O=C(NCCCN1CCOCC1)c1cc(-c2ccccc2F)no1`: -0.99%; for `O=C(NN=Cc1ccco1)C(=O)Nc1ccc(Cl)c([N+](=O)[O-])c1`: -1.72%.
For `O=C(O)c1ccccc1-c1ccccc1C(=O)Nc1cccc2ccccc12`, the activation is 5.93% (active).
The same measure for `COc1cccc(CN2C(=O)CCC2(C)C(=O)NC2CCCCCC2)c1` (stereo not given): -2.09%.
As for `COc1ccc(SSc2ccc(OC)cc2C(=O)O)c(C(=O)O)c1`, the figure is 0.58%.
The same measure for `CN(C)Cc1cn(-c2ccc(-c3noc4c3C(=O)N(CC(=O)N3CCOCC3)CC4)cc2)nn1`: 2.44%; for `COC(=O)[C@H](C(C)C)N(CCc1cn(Cc2ccccc2)nn1)S(=O)(=O)c1ccc(F)cc1Br`: -3.41%.
